# Data: PubChem BioAssay
# Active and inactive are the calls of the source.
# Tests used:
# [1] = tested on: PRMT1 (protein arginine N-methyltransferase 1); assay: small molecules binding arginine methyltransferase PRMT1 – biochemical, small-molecule microarray, 635 nm fluorescence, primary screen (AID 1088); conditions: higher = more signal;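 further: binding of Prmt1 protein to compounds spotted on small-molecule microarray slides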
# [2] = growth effects on S. cerevisiae YJM789 – YJM789 clinical isolate, OD600, 24 h, basal, primary screen (AID 1089); conditions: higher = more signal, called active from +8 up or from −8 down;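 further: growth of clinical yeast isolate S. cerevisiae YJM 789 seeded 1000 cells per well; test concentration not given here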
# [3] = S. pombe growth modifiers, basal conditions – strain 972, OD600, 24 h, no modulator, primary screen (AID 1090);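 further: basal condition with compound alone and no growth modifier present; test concentration not given here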; conditions: S. pombe 972 growth, higher = more signal, called active from +8 up or from −8 down
# [4] = budding yeast growth modifiers under rapamycin – strain BY4716, OD600, 96 h, primary screen (AID 1091); further: test concentration not given here; conditions: S. cerevisiae BY4716 + rapamycin, higher = more signal, called active from +8 up or from −8 down
# [5] = molecular target: Torsin-1A-interacting protein 2 (Homo sapiens) (UniProt Q8NFQ8); assay: small molecules binding lysate-expressed LULL1 – cell lysate, human LULL1 lysate, 635/667 nm fluorescence, primary screen (AID 1092); conditions: small-molecule microarray, hLULL1 lysate binding, 635 nm fluorescence; higher = more signal;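 further: probe is lysate of COS7 cells overexpressing human LULL1; score merges per-feature 667 nm fluorescence with signal-to-noise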
# Torsin-1A-interacting protein 2 (Homo sapiens), sequence (Q8NFQ8 whole entry, looked up): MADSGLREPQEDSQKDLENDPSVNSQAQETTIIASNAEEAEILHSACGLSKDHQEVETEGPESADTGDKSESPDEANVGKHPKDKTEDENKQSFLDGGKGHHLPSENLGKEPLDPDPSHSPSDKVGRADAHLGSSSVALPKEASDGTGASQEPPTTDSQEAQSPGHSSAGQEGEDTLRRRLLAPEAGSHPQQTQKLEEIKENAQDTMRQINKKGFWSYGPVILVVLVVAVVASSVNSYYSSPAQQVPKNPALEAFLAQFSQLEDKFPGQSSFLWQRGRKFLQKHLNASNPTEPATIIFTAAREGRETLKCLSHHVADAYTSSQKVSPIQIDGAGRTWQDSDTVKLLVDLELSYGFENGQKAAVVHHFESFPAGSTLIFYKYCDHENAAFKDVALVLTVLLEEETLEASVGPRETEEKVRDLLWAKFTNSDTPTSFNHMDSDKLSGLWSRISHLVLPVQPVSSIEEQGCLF
# [6] = optical density change of DRC41 E. coli – strain DRC41, OD650, 24 h, E. coli filamentation project, primary screen (AID 1093);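 further: MC1000 strain lacking acrAB efflux and sulA so SOS filamentation is blocked; test concentration not given here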; conditions: E. coli DRC41 growth, higher = more signal, called active from +8 up or from −8 down
# [7] = probe aLefty2 binding to arrayed compounds – biochemical, biotinylated probe, 635/667 nm fluorescence, primary screen (AID 1094); conditions: small-molecule microarray, higher = more signal;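 further: score merges spot fluorescence near 667 nm with spot signal-to-noise ratio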
# [8] = tested on: Noggin (protein binding on small-molecule microarray); assay: small molecules binding Noggin protein – biochemical, 635/667 nm fluorescence, primary screen (AID 1095); conditions: 635 nm fluorescence, higher = more signal;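 further: score merges 667 nm feature fluorescence with signal to noise over triplicate slides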
# [9] = molecular target: Neurogenic locus notch homolog protein 3 (Homo sapiens) (UniProt Q9UM47); assay: small molecules binding NOTCH3 protein – biochemical, 635/667 nm fluorescence, primary screen (AID 1096); conditions: small-molecule microarray, 635 nm fluorescence, higher = more signal
# Neurogenic locus notch homolog protein 3 (Homo sapiens), sequence (Q9UM47 whole entry, looked up): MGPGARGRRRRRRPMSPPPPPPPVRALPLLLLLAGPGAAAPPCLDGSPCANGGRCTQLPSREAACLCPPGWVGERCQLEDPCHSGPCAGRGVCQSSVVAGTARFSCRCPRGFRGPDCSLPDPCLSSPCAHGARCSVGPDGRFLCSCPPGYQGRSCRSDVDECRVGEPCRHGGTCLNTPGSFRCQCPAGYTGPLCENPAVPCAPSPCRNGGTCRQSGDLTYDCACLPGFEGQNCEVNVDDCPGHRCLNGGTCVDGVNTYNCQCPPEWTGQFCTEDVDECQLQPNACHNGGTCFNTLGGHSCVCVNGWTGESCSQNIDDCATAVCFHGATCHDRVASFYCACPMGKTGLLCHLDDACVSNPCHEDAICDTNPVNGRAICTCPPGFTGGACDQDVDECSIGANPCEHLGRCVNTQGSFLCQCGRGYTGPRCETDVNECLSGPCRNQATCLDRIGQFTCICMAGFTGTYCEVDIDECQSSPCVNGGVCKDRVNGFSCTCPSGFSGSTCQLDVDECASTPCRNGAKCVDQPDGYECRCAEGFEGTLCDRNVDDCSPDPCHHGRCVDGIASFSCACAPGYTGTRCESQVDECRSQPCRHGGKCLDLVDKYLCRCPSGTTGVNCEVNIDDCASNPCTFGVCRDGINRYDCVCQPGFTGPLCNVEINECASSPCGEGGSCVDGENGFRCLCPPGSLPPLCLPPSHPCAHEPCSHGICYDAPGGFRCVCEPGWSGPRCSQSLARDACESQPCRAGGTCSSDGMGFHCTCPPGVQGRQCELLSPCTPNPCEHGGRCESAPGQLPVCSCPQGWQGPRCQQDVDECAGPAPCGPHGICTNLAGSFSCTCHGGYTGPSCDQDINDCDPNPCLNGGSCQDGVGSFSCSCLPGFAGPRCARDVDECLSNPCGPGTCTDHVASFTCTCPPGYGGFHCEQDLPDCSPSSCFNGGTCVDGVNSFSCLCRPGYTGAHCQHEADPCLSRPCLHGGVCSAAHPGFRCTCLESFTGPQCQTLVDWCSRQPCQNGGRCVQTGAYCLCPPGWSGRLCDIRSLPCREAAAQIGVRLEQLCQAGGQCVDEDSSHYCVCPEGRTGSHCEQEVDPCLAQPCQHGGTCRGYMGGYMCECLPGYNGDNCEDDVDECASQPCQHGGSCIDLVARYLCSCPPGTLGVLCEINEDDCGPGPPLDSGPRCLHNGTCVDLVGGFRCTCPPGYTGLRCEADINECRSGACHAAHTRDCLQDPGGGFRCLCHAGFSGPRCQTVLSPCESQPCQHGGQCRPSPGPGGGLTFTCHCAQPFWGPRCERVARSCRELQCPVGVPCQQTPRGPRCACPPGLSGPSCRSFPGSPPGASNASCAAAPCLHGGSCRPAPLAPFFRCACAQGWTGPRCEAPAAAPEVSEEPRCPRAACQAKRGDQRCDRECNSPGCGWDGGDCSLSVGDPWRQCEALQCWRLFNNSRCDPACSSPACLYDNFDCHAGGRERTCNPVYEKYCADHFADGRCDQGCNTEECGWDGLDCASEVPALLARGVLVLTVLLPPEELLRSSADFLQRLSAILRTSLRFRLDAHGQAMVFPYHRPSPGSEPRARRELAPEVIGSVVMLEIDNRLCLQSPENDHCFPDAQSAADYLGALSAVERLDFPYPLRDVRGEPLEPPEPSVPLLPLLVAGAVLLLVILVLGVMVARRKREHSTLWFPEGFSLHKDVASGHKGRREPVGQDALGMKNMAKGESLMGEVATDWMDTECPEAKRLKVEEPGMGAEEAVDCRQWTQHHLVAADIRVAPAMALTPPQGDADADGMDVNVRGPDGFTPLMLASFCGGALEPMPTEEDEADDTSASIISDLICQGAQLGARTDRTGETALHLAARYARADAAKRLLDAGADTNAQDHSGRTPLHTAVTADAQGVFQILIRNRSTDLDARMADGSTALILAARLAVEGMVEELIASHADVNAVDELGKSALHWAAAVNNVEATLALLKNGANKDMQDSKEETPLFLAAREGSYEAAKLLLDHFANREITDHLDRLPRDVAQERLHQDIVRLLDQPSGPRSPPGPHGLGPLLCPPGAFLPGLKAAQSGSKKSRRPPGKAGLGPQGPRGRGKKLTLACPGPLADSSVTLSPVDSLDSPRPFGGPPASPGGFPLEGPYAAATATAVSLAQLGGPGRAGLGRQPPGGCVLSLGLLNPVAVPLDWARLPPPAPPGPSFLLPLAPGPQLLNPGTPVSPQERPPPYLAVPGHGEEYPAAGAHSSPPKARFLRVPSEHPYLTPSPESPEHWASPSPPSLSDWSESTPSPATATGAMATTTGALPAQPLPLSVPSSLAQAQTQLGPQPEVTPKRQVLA
# [10] = probe aEGFR binding to arrayed compounds – biochemical, biotinylated probe, 635/667 nm fluorescence, primary screen (AID 1097); conditions: small-molecule microarray, higher = more signal;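 further: probe is a biotinylated anti-EGFR antibody binding compounds printed on slides; score combines fluorescence near 667 nm and signal to noise of each spot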
# [11] = tested on: Plasmodium falciparum Sir2 (PF13_0152, Sir2A); assay: Plasmodium falciparum Sir2A binding compounds – biochemical, small-molecule microarray, 635 nm fluorescence, primary screen (AID 1098); conditions: fluorescence 635 nm, higher = more signal;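 further: score merges spot fluorescence intensity with its signal-to-noise ratio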
# [12] = probe aDKK1 binding to arrayed compounds – biochemical, biotinylated probe, 635/667 nm fluorescence, primary screen (AID 1099); conditions: small-molecule microarray, higher = more signal;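 further: score merges 667nm spot fluorescence with signal to noise across triplicate slides; reference of the scale not given here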
# [13] = probe aCHRDL2 binding to arrayed compounds – biochemical, biotinylated probe, 635/667 nm fluorescence, primary screen (AID 1100); conditions: small-molecule microarray, higher = more signal
# [14] = change in splice reporter luminescence, either direction, cell-based, HEK293, spliceosome inhibition project, primary screen (AID 1101); conditions: HEK293 splicing luciferase reporter, 24 h, higher = more signal, called active from +8 up or from −8 down;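 further: HEK293 cells carrying a splicing-competent luciferase reporter gene; test concentration not given here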
# [15] = molecular target: Fibroblast growth factor 10 (Homo sapiens) (UniProt O15520); assay: compounds binding fibroblast growth factor 10 – biochemical, small-molecule microarray, 635 nm fluorescence, primary screen (AID 1102); conditions: FGF10 binding, fluorescence 635 nm, higher = more signal
# Fibroblast growth factor 10 (Homo sapiens), sequence (O15520 whole entry, looked up): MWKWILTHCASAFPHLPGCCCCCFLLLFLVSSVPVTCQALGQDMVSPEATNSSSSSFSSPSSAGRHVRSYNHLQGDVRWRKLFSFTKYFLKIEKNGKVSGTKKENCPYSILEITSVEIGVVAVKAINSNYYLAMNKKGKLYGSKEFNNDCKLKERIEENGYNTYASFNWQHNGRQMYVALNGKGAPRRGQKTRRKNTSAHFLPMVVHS
# [16] = tested on: glycogen synthase kinase-3 (GSK3A per assay name; protocol says GSK3B); assay: compounds binding glycogen synthase kinase-3 – biochemical, small-molecule microarray, 635 nm fluorescence, GSK3A, primary screen (AID 1103); conditions: fluorescence 635 nm, higher = more signal; further: the record names both GSK3A and GSK3B
# [17] = molecular target: Epidermal growth factor receptor (Homo sapiens) (UniProt P00533); assay: compounds binding epidermal growth factor receptor – biochemical, small-molecule microarray, 635 nm fluorescence, primary screen (AID 1104); conditions: EGFR binding, higher = more signal;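 further: score merges 667 nm emission intensity with spot signal to noise over triplicate slides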
# Epidermal growth factor receptor (Homo sapiens), sequence (P00533 whole entry, looked up): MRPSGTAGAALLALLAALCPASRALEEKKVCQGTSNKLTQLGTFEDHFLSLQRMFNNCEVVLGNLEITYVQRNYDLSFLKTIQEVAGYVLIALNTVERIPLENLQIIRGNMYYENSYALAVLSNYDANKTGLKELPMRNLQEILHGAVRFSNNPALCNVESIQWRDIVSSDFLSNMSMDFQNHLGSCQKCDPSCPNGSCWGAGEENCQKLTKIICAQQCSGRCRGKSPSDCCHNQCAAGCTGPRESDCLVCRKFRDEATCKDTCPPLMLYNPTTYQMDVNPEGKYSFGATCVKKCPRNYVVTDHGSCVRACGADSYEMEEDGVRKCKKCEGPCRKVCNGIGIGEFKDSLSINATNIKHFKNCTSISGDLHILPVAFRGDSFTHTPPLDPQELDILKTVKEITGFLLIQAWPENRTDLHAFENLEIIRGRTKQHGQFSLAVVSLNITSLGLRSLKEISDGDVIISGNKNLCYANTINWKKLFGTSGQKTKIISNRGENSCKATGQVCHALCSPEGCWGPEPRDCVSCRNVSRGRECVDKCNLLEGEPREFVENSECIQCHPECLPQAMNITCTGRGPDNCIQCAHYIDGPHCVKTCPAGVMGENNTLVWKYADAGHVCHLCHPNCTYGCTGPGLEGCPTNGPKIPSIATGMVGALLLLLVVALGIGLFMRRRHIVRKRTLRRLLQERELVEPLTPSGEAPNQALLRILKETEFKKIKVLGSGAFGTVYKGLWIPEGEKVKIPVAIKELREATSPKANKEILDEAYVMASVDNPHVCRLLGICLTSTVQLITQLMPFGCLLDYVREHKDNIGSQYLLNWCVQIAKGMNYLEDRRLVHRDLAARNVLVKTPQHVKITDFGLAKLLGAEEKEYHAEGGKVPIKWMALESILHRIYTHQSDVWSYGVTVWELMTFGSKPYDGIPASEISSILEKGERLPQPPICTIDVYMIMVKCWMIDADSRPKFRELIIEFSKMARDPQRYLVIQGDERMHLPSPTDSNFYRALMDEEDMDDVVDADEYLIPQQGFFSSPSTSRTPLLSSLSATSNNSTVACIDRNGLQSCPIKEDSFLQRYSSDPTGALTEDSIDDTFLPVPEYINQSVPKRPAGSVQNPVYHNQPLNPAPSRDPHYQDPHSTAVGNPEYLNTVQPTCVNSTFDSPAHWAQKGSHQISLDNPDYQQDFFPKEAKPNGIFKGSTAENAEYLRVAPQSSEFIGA
# [18] = molecular target: Follistatin-related protein 3 (Homo sapiens) (UniProt O95633); assay: compounds binding follistatin-related protein 3 – biochemical, small-molecule microarray, 635 nm fluorescence, primary screen (AID 1105); conditions: FSTL3 binding, higher = more signal;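 further: score merges emission near 667 nm and signal to noise per printed spot across three slides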
# Follistatin-related protein 3 (Homo sapiens), sequence (O95633 whole entry, looked up): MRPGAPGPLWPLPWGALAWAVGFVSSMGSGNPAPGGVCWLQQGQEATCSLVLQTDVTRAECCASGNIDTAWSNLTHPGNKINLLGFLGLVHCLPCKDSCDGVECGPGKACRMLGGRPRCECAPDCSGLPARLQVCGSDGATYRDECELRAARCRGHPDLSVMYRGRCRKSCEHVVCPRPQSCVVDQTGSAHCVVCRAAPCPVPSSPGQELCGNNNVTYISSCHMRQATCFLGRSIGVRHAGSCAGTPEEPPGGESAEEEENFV
# [19] = molecular target: Dickkopf-related protein 1 (Homo sapiens) (UniProt O94907); assay: small molecules binding DKK1 protein – biochemical, small-molecule microarray, 635 nm fluorescence scan, primary screen (AID 1106); conditions: higher = more signal;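 further: score merges emission near 667 nm with signal to noise over three replicate slides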
# Dickkopf-related protein 1 (Homo sapiens), sequence (O94907 whole entry, looked up): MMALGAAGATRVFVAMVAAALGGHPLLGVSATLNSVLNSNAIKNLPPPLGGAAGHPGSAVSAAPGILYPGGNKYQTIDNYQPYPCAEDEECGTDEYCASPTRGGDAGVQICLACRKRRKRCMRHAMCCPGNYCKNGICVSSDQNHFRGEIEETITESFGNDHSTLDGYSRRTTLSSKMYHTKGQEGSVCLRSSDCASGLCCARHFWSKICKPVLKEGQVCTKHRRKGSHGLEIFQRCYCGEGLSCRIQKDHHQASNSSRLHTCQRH
# [20] = tested on: Inhibin beta A chain (activin A); assay: small molecules binding activin A – biochemical, small-molecule microarray, 635 nm fluorescence scan, primary screen (AID 1107); conditions: INHBA, higher = more signal;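 further: mouse activin A protein probed at 4.33 µg/mL on printed slides; score merges bound-protein fluorescence near 667 nm with spot signal-to-noise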
Structure (SMILES),composite z-score [1],z-score [2],z-score [3],z-score [4],composite z-score [5],z-score [6],composite z-score [7],composite z-score [8],composite z-score [9],composite z-score [10],composite z-score [11],composite z-score [12],composite z-score [13],z-score [14],composite z-score [15],composite z-score [16],composite z-score [17],composite z-score [18],composite z-score [19],composite z-score [20]
CCOC(=O)C1=CC[C@@H](c2ccccc2)N(S(=O)(=O)c2ccc(C)cc2)[C@H]1c1cccc(OC)c1,1.06,0.498 (inactive),1.52 (inactive),2.05 (inactive),2.19,-0.439 (inactive),0.116,-0.266,0.618,-0.0407,0.389,0.708,0.244,-0.937 (inactive),0.425,0.897,0.197,0.549,0.135,0.949
Cc1ccc(C(C)CC(O)C2C=CC3C(=O)N(c4ccccc4)C(=O)C3N2Nc2ccc(C#N)cc2)o1 (stereo not given),1.55,-26 (active),-16.8 (active),-3.16 (inactive),3.46,-0.0931 (inactive),0.188,0.383,1.13,0.122,0.966,0.846,0.539,3.02 (inactive),1.12,1.08,0.202,0.913,-0.0435,0.607
COC(=O)C1=CC(CCCO)=CC(C)N(Cc2cccc(OC(F)(F)F)c2)C=C1C(=O)OC (stereo not given),0.897,-0.743 (inactive),-2.12 (inactive),0.219 (inactive),2.65,-1.53 (inactive),-0.0712,-0.296,0.532,-0.02,0.325,0.116,0.259,-0.488 (inactive),0.278,-0.606,-0.94,0.0535,-0.695,0.383
CCCCNC(=O)c1ccc(C#C[Si](C(C)C)(C(C)C)C(C)C)c(OC(C)=O)c1,0.613,-0.272 (inactive),-1.61 (inactive),0.645 (inactive),0.765,-0.423 (inactive),-0.0916,0.926,1.05,-0.0208,0.28,-0.0188,-0.539,-0.831 (inactive),0.832,0.807,1.36,1.49,0.784,1.59
COc1ccc(C(O)C2C=CC3C(=O)N(c4ccccc4)C(=O)C3N2Nc2ccccc2)cc1 (stereo not given),1.53,0.219 (inactive),-0.24 (inactive),0.211 (inactive),3.6,-0.701 (inactive),0.191,0.505,1.05,-0.0382,0.97,-0.0903,0.637,1.68 (inactive),1.31,0.592,0.199,1.37,-0.0198,1.04
C=CC[C@H](OC(=O)Nc1ccc(SC)cc1)c1ccc(OCCO)cc1,-0.693,-0.739 (inactive),-2.94 (inactive),-0.598 (inactive),0.639,0.951 (inactive),-0.15,0.732,0.201,-0.19,0.392,-0.164,0.799,-1.69 (inactive),-0.163,-0.989,-0.634,-0.0191,-0.472,0.138
[N-]=[N+]=Nc1ccccc1C[C@@]1(C(=O)O)N=C(c2ccc(OCCCO)cc2)O[C@@H]1c1ccccc1N=[N+]=[N-],1.39,-1.05 (inactive),-0.613 (inactive),-1.67 (inactive),3.04,-0.679 (inactive),0.255,-0.414,1.09,0.0998,1.46,1.16,1.32,-0.469 (inactive),0.285,1.11,-0.383,0.626,-0.435,1.29
O=C(O)[C@H]1C[C@H]2C(=O)N[C@@H](Cc3ccccc3)C(=O)N2[C@H]1c1cccc(OCCO)c1,1.46,0.893 (inactive),-1.11 (inactive),-0.629 (inactive),2.14,0.446 (inactive),0.127,1.74,0.814,0.206,0.348,0.507,0.198,-0.129 (inactive),0.986,0.874,0.391,1.2,1.17,0.206
COCCOC(=O)N1C(=O)[C@@]2(c3ccccc31)[C@H](c1ccc(OCCO)cc1)N1[C@H](c3ccccc3)[C@H](c3ccccc3)OC(=O)[C@H]1[C@@H]2C(=O)N1CCCCCCC1,1.54,0.178 (inactive),0.182 (inactive),2.92 (inactive),5.18,-0.504 (inactive),1.83,2.45,1,1.43,2.35,3.24,1.9,-1.59 (inactive),1.76,1.46,2.03,1.76,2.62,1.89
CO[C@H]1O[C@H](CO)[C@@H](OC(=O)Nc2ccc(C#N)cc2)[C@@H]2OC(=O)[C@H](Cc3cccc(Br)c3)C/C=C/C[C@@H](Cc3cccc(Br)c3)C(=O)O[C@@H]12,1.24,0.471 (inactive),0.0261 (inactive),27.2 (active),1.26,0.27 (inactive),0.212,0.432,0.733,0.11,0.717,0.617,0.534,1.5 (inactive),0.788,-0.037,0.223,0.707,0.336,-0.247
